Reference: PubChem BioAssay AID1159580 (chemical genetic matrix, 2015)
Values joined by “and” are separate entries in the source; they are usually repeats but may differ in a detail not shown here. Equal entries are not always repeated. The whole screen tested about 5,500 compounds, of which about 2,000 (36%) were called active. About 18% were inconclusive and are not listed. No stated cut-off is given here; in the data, active means normalized growth mostly below about 0.91 (no sharp cut-off); inconclusive means no clear call, values can overlap the other calls; inactive means mostly above about 0.92. This is one part of the list.

Assay: chemical genetic growth profiling, strain panel (AID 1159580);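 further: tested at 20 µM; growth read once vehicle control cultures reached saturation at 30 °C; 1 = growth at the plate median or of vehicle wells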
Conditions: growth OD

Measured: normalized growth

CCCCCCCCC(=O)NCc1ccc(O)c(OC)c1
inactive: S. cerevisiae deletion strains, locus YJR075W, strain HOC1, stronger effect = lower value 0.989 and 0.961 | S. cerevisiae deletion strains, locus YKL009W, strain mrt4, stronger effect = lower value 0.955 | S. cerevisiae deletion strains, locus YKL068W, stronger effect = lower value 0.986 | S. cerevisiae deletion strains, locus YKL085W, strain MDH1 (second series), stronger effect = lower value 0.987 | S. cerevisiae deletion strains, locus YKL085W, strain MDH1, stronger effect = lower value 0.987 | S. cerevisiae deletion strains, locus YKL160W, strain elf1, stronger effect = lower value 0.985 | S. cerevisiae deletion strains, locus YKL190W, strain CNB1, stronger effect = lower value 0.999 | S. cerevisiae deletion strains, locus YKR001C, strain vps1, stronger effect = lower value 0.983 | S. cerevisiae deletion strains, locus YKR026C, strain gcn3, stronger effect = lower value 0.979 | S. cerevisiae deletion strains, locus YKR091W, strain srl3, stronger effect = lower value 0.999 | S. cerevisiae deletion strains, locus YLL001W, strain dnm1, stronger effect = lower value 1 | S. cerevisiae deletion strains, locus YLL026W, stronger effect = lower value 1 | S. cerevisiae deletion strains, locus YLL041C, strain sdh2, stronger effect = lower value 1 | S. cerevisiae deletion strains, locus YLR027C, strain aat2, stronger effect = lower value 1.01 | S. cerevisiae deletion strains, locus YLR039C, strain RIC1, stronger effect = lower value 1 | S. cerevisiae deletion strains, locus YLR058C, strain SHM2, stronger effect = lower value 0.984 | S. cerevisiae deletion strains, locus YLR102C, strain apc9, stronger effect = lower value 0.987 | S. cerevisiae deletion strains, locus YLR113W, strain HOG1, stronger effect = lower value 1.01 | S. cerevisiae deletion strains, locus YLR221C, strain rsa3, stronger effect = lower value 1.01 | S. cerevisiae deletion strains, locus YLR258W, strain gsy2, stronger effect = lower value 0.989 | S. cerevisiae deletion strains, locus YLR262C, strain YPT6 (second series), stronger effect = lower value 1.02 | S. cerevisiae deletion strains, locus YLR262C, strain YPT6, stronger effect = lower value 1.01 | S. cerevisiae deletion strains, locus YLR268W, strain sec22, stronger effect = lower value 0.97 | S. cerevisiae deletion strains, locus YLR320W, strain mms22, stronger effect = lower value 0.997 | S. cerevisiae deletion strains, locus YLR330W, strain CHS5, stronger effect = lower value 0.985 | S. cerevisiae deletion strains, locus YLR342W, strain FKS1 (second series), stronger effect = lower value 0.966 | S. cerevisiae deletion strains, locus YLR342W, strain FKS1, stronger effect = lower value 1.03 | S. cerevisiae deletion strains, locus YLR357W, strain rsc2, stronger effect = lower value 1.12 | S. cerevisiae deletion strains, locus YLR370C, strain arc18, stronger effect = lower value 0.993 | S. cerevisiae deletion strains, locus YLR371W, strain rom2, stronger effect = lower value 0.985 | S. cerevisiae deletion strains, locus YLR384C, strain iki3, stronger effect = lower value 1 | S. cerevisiae deletion strains, locus YLR418C, strain cdc73, stronger effect = lower value 0.989 | S. cerevisiae deletion strains, locus YML016C, strain PPZ1, stronger effect = lower value 0.978 | S. cerevisiae deletion strains, locus YML032C, strain rad52, stronger effect = lower value 0.97 | S. cerevisiae deletion strains, locus YML120C, strain ndi1, stronger effect = lower value 0.992 | S. cerevisiae deletion strains, locus YML124C, strain tub3, stronger effect = lower value 0.975 | S. cerevisiae deletion strains, locus YMR058W, strain fet3, stronger effect = lower value 1 | S. cerevisiae deletion strains, locus YMR078C, strain ctf18, stronger effect = lower value 0.977 | S. cerevisiae deletion strains, locus YMR125W, strain sto1, stronger effect = lower value 1.05 | S. cerevisiae deletion strains, locus YMR129W, stronger effect = lower value 1.02 | S. cerevisiae deletion strains, locus YMR205C, strain PFK2, stronger effect = lower value 0.961 | S. cerevisiae deletion strains, locus YMR223W, strain ubp8, stronger effect = lower value 0.965 | S. cerevisiae deletion strains, locus YMR231W, strain pep5, stronger effect = lower value 1.01 | S. cerevisiae deletion strains, locus YMR263W, strain SAP30, stronger effect = lower value 0.998 | S. cerevisiae deletion strains, locus YMR307W, strain GAS1, stronger effect = lower value 1.07 and 0.979 | S. cerevisiae deletion strains, locus YNL067W, strain RPL9B, stronger effect = lower value 0.995 | S. cerevisiae deletion strains, locus YNL071W, strain lat1, stronger effect = lower value 0.976 | S. cerevisiae deletion strains, locus YNL128W, strain TEP1, stronger effect = lower value 0.999 and 0.969 | S. cerevisiae deletion strains, locus YNL153C, strain GIM3, stronger effect = lower value 0.997 | S. cerevisiae deletion strains, locus YNL175C, strain NOP13, stronger effect = lower value 0.972 | S. cerevisiae deletion strains, locus YNL183C, strain NPR1, stronger effect = lower value 0.93 | S. cerevisiae deletion strains, locus YNL197C, strain WHI3, stronger effect = lower value 0.963 | S. cerevisiae deletion strains, locus YNL209W, strain ssb2, stronger effect = lower value 0.995 | S. cerevisiae deletion strains, locus YNL224C, strain SQS1, stronger effect = lower value 0.984 | S. cerevisiae deletion strains, locus YNL233W, strain BNI4, stronger effect = lower value 0.988 | S. cerevisiae deletion strains, locus YNL248C, strain rpa49, stronger effect = lower value 1.06 | S. cerevisiae deletion strains, locus YNL250W, strain rad50, stronger effect = lower value 0.975 | S. cerevisiae deletion strains, locus YNL271C, strain bni1, stronger effect = lower value 0.983 | S. cerevisiae deletion strains, locus YNL298W, strain CLA4, stronger effect = lower value 0.966 | S. cerevisiae deletion strains, locus YNL307C, strain MCK1, stronger effect = lower value 0.955 | S. cerevisiae deletion strains, locus YNL322C, strain KRE1 (second series), stronger effect = lower value 0.998 | S. cerevisiae deletion strains, locus YNL322C, strain KRE1, stronger effect = lower value 0.994 and 0.983 | S. cerevisiae deletion strains, locus YNR049C, strain mso1, stronger effect = lower value 1.02 | S. cerevisiae deletion strains, locus YNR052C, strain pop2, stronger effect = lower value 0.992 | S. cerevisiae deletion strains, locus YOL006C, strain TOP1, stronger effect = lower value 0.927 | S. cerevisiae deletion strains, locus YOL012C, strain htz1 0.863 | S. cerevisiae deletion strains, locus YOL147C, strain pex11, stronger effect = lower value 0.991 | S. cerevisiae deletion strains, locus YOR001W, strain rrp6, stronger effect = lower value 1.01 | S. cerevisiae deletion strains, locus YOR061W, strain CKA2, stronger effect = lower value 0.988 | S. cerevisiae deletion strains, locus YOR069W, strain VPS5, stronger effect = lower value 0.983 | S. cerevisiae deletion strains, locus YOR070C, strain gyp1, stronger effect = lower value 0.982 | S. cerevisiae deletion strains, locus YOR080W, strain dia2, stronger effect = lower value 1.01 | S. cerevisiae deletion strains, locus YOR083W, strain WHI5 (second series), stronger effect = lower value 0.998 | S. cerevisiae deletion strains, locus YOR083W, strain WHI5, stronger effect = lower value 0.988 | S. cerevisiae deletion strains, locus YOR106W, strain vam3, stronger effect = lower value 1 | S. cerevisiae deletion strains, locus YOR136W, strain idh2, stronger effect = lower value 0.981 | S. cerevisiae deletion strains, locus YOR144C, strain elg1, stronger effect = lower value 0.989 | S. cerevisiae deletion strains, locus YOR184W, strain ser1, stronger effect = lower value 0.939 | S. cerevisiae deletion strains, locus YOR231W, strain MKK1, stronger effect = lower value 0.988 | S. cerevisiae deletion strains, locus YOR265W, strain rbl2, stronger effect = lower value 1.01 | S. cerevisiae deletion strains, locus YOR270C, strain vph1, stronger effect = lower value 0.969 | S. cerevisiae deletion strains, locus YOR290C, strain snf2, stronger effect = lower value 0.978 | S. cerevisiae deletion strains, locus YOR316C, strain cot1, stronger effect = lower value 0.98 | S. cerevisiae deletion strains, locus YPL051W, strain arl3, stronger effect = lower value 0.987 | S. cerevisiae deletion strains, locus YPL055C, strain LGE1, stronger effect = lower value 1.01 | S. cerevisiae deletion strains, locus YPL078C, strain atp4, stronger effect = lower value 0.969 | S. cerevisiae deletion strains, locus YPL106C, strain sse1, stronger effect = lower value 1.04 | S. cerevisiae deletion strains, locus YPL240C, strain hsp82, stronger effect = lower value 1 | S. cerevisiae deletion strains, locus YPL241C, strain CIN2, stronger effect = lower value 0.978 and 0.994 | S. cerevisiae deletion strains, locus YPL256C, strain CLN2, stronger effect = lower value 1 | S. cerevisiae deletion strains, locus YPR119W, strain clb2, stronger effect = lower value 0.989 | S. cerevisiae deletion strains, locus YPR141C, strain kar3, stronger effect = lower value 0.98 | S. cerevisiae deletion strains, locus YPR163C, strain tif3, stronger effect = lower value 0.989 | S. cerevisiae deletion strains, locus YPR167C, strain met16, stronger effect = lower value 0.986 | S. cerevisiae deletion strains, strain wtn01, stronger effect = lower value 0.984 | S. cerevisiae strains, strain wild type, stronger effect = lower value 1
